Calls of active or inactive are those of the source. How the source made its calls: active means hit-call score of the fitted dose curve at least 0.9, where 1 is the maximum; inactive means score below 0.9.

In general, AC50 refers to the midpoint of the concentration-response curve, whichever way the signal moves.

This test in a line: ATG_VDRE_CIS: Attagene CIS-FACTORIAL HepG2 Assay for human Vitamin D Receptor Element (VDRE) (AID 2282968). The note with it: HepG2 VDRE cis-reporter transcription, actives raise or lower the signal. On the procedure: ATG_CIS is a cell-based, multiplexed-readout assay that uses HepG2, a human liver cell line, with measurements taken at 24 hours after chemical dosing in a 24-well plate.ATG_VDRE_CIS is one of 52 assay component(s) measured or calculated from the ATG_CIS assay. It is designed to make measurements of mRNA induction, a form of inducible reporter, as detected with fluorescence intensity signals by Reverse transcription polymerase chain reaction (RT-PCR) and Capillary electrophoresis technology.Data from the assay component ATG_VDRE_CIS was analyzed into 1 assay endpoint. This assay endpoint, ATG_VDRE_CIS, was analyzed with bidirectional fitting relative to DMSO as the negative control and baseline of activity. Using a type of inducible reporter, measures of mRNA for gain or loss-of-signal activity can be used to understand the reporter gene at the transcription factor-level as they relate to the gene VDR. Furthermore, this assay endpoint can be referred to as a primary readout, because this assay has produced multiple assay endpoints where this one serves a reporter gene function. To generalize the intended target to other relatable targets, this assay endpoint is annotated to the nuclear receptor intended target family, where the subfamily is non-steroidal.
Human liver HepG2 cells are transiently transfected with multiple reporter transcription units (MRTUs) in 6-well plates using FuGene 6 reagent (Roche; 3 ml FuGene/1 mg DNA). The MRTU constructs are regulated by a cis-regulating element (promoter). […] A major difference between the CIS and TRANS system is that in CIS activities of endogenous TFs are measured, whereas the TRANS assay evaluates changes in activities of exogenous, chimeric NR-Gal4 proteins. […] At the end of 24 hour incubation, total RNA was isolated using TriZol reagent (Invitrogen). The isolated RNA is then reverse-transcribed using oligo(dT) primer and Mo-MLV reverse transcriptase (Invitrogen) with DNAse I (Ambion) treatment for 30 min. The one-tenth of the produced cDNA was amplified by PCR using Taq DNA polymerase (Invitrogen) and two reporter sequence-specific primers. The PCR products were fluorescently labeled by primer extension with 6-arboxyfluorescein (6-FAM) 5'-labeled reporter sequence-specific primer (2 min at 95 C, 20 s at 68 C and 10 min at 72 C) and these products were digested with 5U of HpaI (New England Biolabs) for 2h at 37 C. The fragments were purified using Qiaquick PCR columns (Qiagen), analyzed on an ABI 3130xL genetic analyzer (Applied Biosystems) with peak positions identified by using a set of X-rhodamine (ROX)-labeled MapMarker1000 molecular weight standards (BioVentures). The raw capillary electrophoresis data was processed using Attagraph software (Attagene).
On to `CCn1nc(C)c2c1C(=O)NCC(c1ccc(O)cc1)=N2`, for which the call was inactive. In the case of `OC(CCl)CCl`, the compound was classed as inactive. Take `CCCCCCCCN(C)C`: the AC50 was 0.00907 µM (active). Consider `O=C1CN(N=Cc2ccc([N+](=O)[O-])o2)C(=O)N1`, for which the result was inactive. Same read-out and setting: the value for `COS(C)(=O)=O` was “inactive”; that for `FC(F)(F)C(F)(F)C(F)(F)C(F)(F)C(F)(F)C(F)(F)I` was “inactive”; that for `C[C@@H](Oc1ccc(CNC(=O)c2cccnc2Oc2ccc3c(c2)OCO3)c(F)c1)C(=O)O` was “inactive”. Same read-out and setting: the value for `O=C(NO)C1(NS(=O)(=O)c2ccc(Oc3ccc(F)cc3)cc2)CCOCC1` was “inactive”. For the compound `CCCCOC(=O)c1ccccc1`, the call was inactive. Consider `COc1cc2c(c(OC)c1OC)-c1ccc(OC)c(=O)cc1[C@@H](NC(C)=O)CC2`, for which the call was inactive. Still for that read-out and setting: next, `OCC(CO)(CO)CO`: “inactive”; `CC(C)CCCCCCOC(=O)C1CCCCC1C(=O)OCCCCCCC(C)C` (stereo not given): “inactive”. Same read-out and setting: the value for `C[C@]12C=CC(=O)C=C1CC[C@H]1[C@@H]3C[C@@H](O)[C@](O)(C(=O)CO)[C@@]3(C)C[C@H](O)[C@@]12F` was “inactive”; that for `CCCCCCCCCCCCCCO` was “inactive”; that for `OC(Cn1cncn1)(Cn1cncn1)c1ccc(F)cc1F` was “inactive”. The same measure, in the same setting: next, `c1ccc2c(c1)-c1cccc3c1c-2cc1ccccc13`: “inactive”; `CC1(C)C(=O)N(Cl)C(=O)N1Cl`: “inactive”. Consider `C[Si](C)(C)C(F)(F)C(F)(F)C(F)(F)F`, for which the outcome was inactive. On the same count and under the same terms, next, `O=S(=O)(O)c1ccc(N=Nc2c(O)ccc3cc(S(=O)(=O)O)ccc23)cc1`: “inactive”. Still for that read-out and setting: next, `CCCc1ccccc1`: “inactive”. `CC(C)c1nnc2ccc(-c3ocnc3-c3cc(F)ccc3F)cn12`: the concentration at half-maximal activity (AC50) was 37.7 µM (active). For `O=S(=O)(O)CCC(F)(F)C(F)(F)C(F)(F)C(F)(F)C(F)(F)C(F)(F)F`, the compound was called inactive. With `CCc1ccc(O)c(C(C)(C)C)c1`, the half-maximal activity concentration (AC50) was 43 µM (active). For `O=C(Cl)C(F)(F)C(F)(F)C(F)(F)C(=O)Cl`, the call was inactive. Same read-out and setting: the value for `OC(O)(C(F)C(O)(O)C(F)(F)F)C(F)(F)F` was “inactive”. Still for that read-out and setting: the value for `Cc1nc(-c2ccccn2)ncc1C(=O)Nn1cc(C)c2cc(F)ccc21` was “inactive”; that for `OCCNCCO` was “inactive”. As to `COc1cc(C(C)C)c2c(c1)S(=O)(=O)N(COc1cc(=O)n3cccc(OCCN4CCCCC4)c3n1)C2=O`, the concentration at half-maximal activity (AC50) was 5.67 µM (active). Consider `NCC(F)(F)C(F)(F)C(F)(F)C(F)(F)F`, for which the result was inactive. On the same count and under the same terms, next, `OCc1ccccc1`: “inactive”; `c1ccc2cc3ccccc3cc2c1`: “inactive”. With `OCc1c[nH]c2ccccc12`, the AC50 was 5.32 µM (active) [middle of 5 runs].

Regarding `Cc1cccc(O)c1C`, the outcome was inactive. Same read-out and setting: next, `FC(F)C(F)(F)COCC1CO1` (stereo not given): “inactive”. For the compound `NC(=O)N(O)[C@@H]1COc2cc(OCc3ccccc3)ccc21`, the compound was called inactive.

Regarding `OCCC(F)(F)C(F)(F)C(F)(F)C(F)(F)F`, the outcome was inactive.

In the case of `CCCCCOC(C)=O`, the call was inactive. The same measure, in the same setting: the value for `O=S1(=O)CCCO1` was “inactive”. In the case of `C=CCc1cc(S(=O)(=O)c2ccc(O)c(CC=C)c2)ccc1O`, the concentration at half-maximal activity (AC50) is 9.12 µM (active).

In the case of `CCOc1ccc2[nH]cc(C(=O)NCc3ccccc3)c(=O)c2n1`, the half-maximal activity concentration (AC50) is 27.6 µM (active).

Values taken from PubChem BioAssay (EPA / NIEHS).
